Measured values taken from PubChem BioAssay (NCATS).
Results filed as inconclusive are left out. Values without a mark were called inactive. The call rests on the fitted dose curve; in most records, active means well fitted activation curve with a large enough effect; inconclusive means small, poorly fitted or top-dose-only effect; inactive means no such curve, though single readings can be large or run the other way.

These compounds were tested against Rap guanine nucleotide exchange factor 3 (Homo sapiens) (UniProt O95398) (assay: Confirmatory qHTS for agonist of cAMP-regulated guanine nucleotide exchange factor 3 (EPAC1) (AID 1645881;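 further: EPAC1 catalysed release of BODIPY-GDP from Rap1B seen as fluorescence loss; 100% = effect of cAMP agonist control; nearly all actives have a fitted effect of over 75% in size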)). Conditions: EPAC1 Rap1B BODIPY-GDP exchange fluorescence; series mostly up to 154 µM; activation: at the top concentration.
Sequence of Rap guanine nucleotide exchange factor 3 (Homo sapiens) (O95398 whole entry, looked up): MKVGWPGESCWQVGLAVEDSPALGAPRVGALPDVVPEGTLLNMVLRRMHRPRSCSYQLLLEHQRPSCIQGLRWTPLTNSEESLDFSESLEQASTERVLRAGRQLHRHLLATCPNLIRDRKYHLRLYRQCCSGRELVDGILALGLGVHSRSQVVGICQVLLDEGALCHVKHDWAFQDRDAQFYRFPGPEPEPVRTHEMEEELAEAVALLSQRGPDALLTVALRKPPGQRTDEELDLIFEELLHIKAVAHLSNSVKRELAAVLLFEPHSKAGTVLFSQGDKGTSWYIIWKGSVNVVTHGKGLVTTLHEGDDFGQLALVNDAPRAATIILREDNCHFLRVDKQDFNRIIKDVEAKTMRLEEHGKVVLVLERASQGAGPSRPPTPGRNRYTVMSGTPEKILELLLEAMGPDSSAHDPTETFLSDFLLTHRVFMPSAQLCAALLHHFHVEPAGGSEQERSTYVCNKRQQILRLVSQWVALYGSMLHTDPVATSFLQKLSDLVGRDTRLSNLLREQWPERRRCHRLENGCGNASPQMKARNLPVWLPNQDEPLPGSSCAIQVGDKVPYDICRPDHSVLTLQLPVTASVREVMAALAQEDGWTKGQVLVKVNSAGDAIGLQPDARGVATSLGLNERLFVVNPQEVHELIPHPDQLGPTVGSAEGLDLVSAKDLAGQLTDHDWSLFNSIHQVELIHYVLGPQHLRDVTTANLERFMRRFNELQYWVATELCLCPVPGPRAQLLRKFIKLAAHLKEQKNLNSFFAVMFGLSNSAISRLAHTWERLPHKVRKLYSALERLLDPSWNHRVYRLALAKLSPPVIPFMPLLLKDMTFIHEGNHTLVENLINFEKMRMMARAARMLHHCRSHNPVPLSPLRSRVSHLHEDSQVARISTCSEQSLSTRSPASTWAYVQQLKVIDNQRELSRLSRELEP

Question: For `Cc1cccc(-n2ccnc2SCC(=O)Nc2ccc(F)cc2F)c1C`, which “activation” value is on record?
Answer: 18.4%

Question: With `CN(CC(=O)Nc1cccc(F)c1)C(=O)c1cccc(S(=O)(=O)N2CC3(C)CC2CC(C)(C)C3)c1` (stereo not given) as the compound, how does the “activation” value read?
Answer: -22.5%

Question: Which “activation” value does the source give for `Cc1cc(C)nc(NS(=O)(=O)c2ccc(NC(=O)CN3C(=O)S/C(=C\c4ccccc4)C3=O)cc2)n1` here?
Answer: -2.45%

Question: Which “activation” value does the source give for `O=C(N/N=C/c1c(O)ccc2ccccc12)c1[nH]ncc1Br` here?
Answer: 21%

Question: How did the “activation” value turn out when `COc1ccc(NC(=O)Cn2ncc(Cl)c(Cl)c2=O)cc1S(=O)(=O)N1CCOCC1` was run?
Answer: 6.25%

Question: `O=C(NC1(O)C(=O)c2ccccc2C1=O)c1ccc(C(F)(F)F)cc1` was tested. Which “activation” value did it give?
Answer: -7.66%

Question: `O=C(NC1CCCCC1)C(c1ccc(-c2ccccc2)cc1)n1c(=O)c(-c2ccco2)nc2ccccc21` (stereo not given) was tested. Which “activation” value did it give?
Answer: 12.1%

Question: For `Cc1cccc(S(=O)(=O)Nc2ccc(S(=O)(=O)Nc3nccs3)cc2)c1`, which “activation” value is on record?
Answer: -4.22%

Question: How did the “activation” value turn out when `O=C(N/N=C/c1ccc(Sc2ccccn2)o1)c1cc2ccccc2cc1O` was run?
Answer: 1.25%

Question: `O=C1/C(=C/c2cccs2)COc2ccccc21` was tested. Which “activation” value did it give?
Answer: 22.5%

Question: For `COc1ccccc1NC(=O)c1ccccc1NS(=O)(=O)c1cccs1`, which “activation” value is on record?
Answer: 7.86%

Question: Which “activation” value does the source give for `CCOC(=O)C1=CCN(S(=O)(=O)c2ccccc2Cl)C1c1ccc(Cl)c(Cl)c1` (stereo not given) here?
Answer: 10.3%

Question: For `O=C(CC(c1ccccc1)c1cc(Cl)ccc1O)N1CCCC1` (stereo not given), which “activation” value is on record?
Answer: 7.84%

Question: With `CC1OC(CC(=O)O)CC2=C1C(=O)c1c(O)cccc1C2=O` (stereo not given) as the compound, how does the “activation” value read?
Answer: 19%

Question: For `Nc1c2c(=O)[nH]c(O)cc2nn1-c1ccccc1`, which “activation” value is on record?
Answer: 20%

Question: With `Cc1ccc(C(=O)c2cn(Cc3cccc(C)c3)c3nc(C)ccc3c2=O)cc1` as the compound, how does the “activation” value read?
Answer: -10.3%

Question: With `O=S(=O)(Nc1ccc(Cl)cc1NS(=O)(=O)c1ccccc1)c1ccccc1` as the compound, how does the “activation” value read?
Answer: 7.19%

Question: For `O=C(Nc1sc2c(c1C(=O)O)CCCC2)c1ccc(Cl)cc1`, which “activation” value is on record?
Answer: -2.36%

Question: How did the “activation” value turn out when `Cc1ccc(-c2cc(C(=O)Nc3ccc(S(=O)(=O)Nc4onc(C)c4C)cc3)c3ccccc3n2)cc1` was run?
Answer: 6.33%

Question: How did the “activation” value turn out when `COc1ccc(NC(=O)CN(C)C(=O)c2cc(-c3ccco3)nc3ccccc23)cc1` was run?
Answer: 9.24%

Question: With `CCOC(=O)c1ccc2ncc(C(=O)OCC)c(Nc3ccc(C)c(Br)c3)c2c1` as the compound, how does the “activation” value read?
Answer: 8.14%

Question: How did the “activation” value turn out when `CCCN(CC(=O)Nc1ccccc1OC)C(=O)c1cccc(S(=O)(=O)Nc2ccc(OC)cc2)c1` was run?
Answer: 4.26%

Question: For `Cc1ccccc1C(=O)Nc1sc2c(c1C(=O)N1CCCCC1)CCC(C)C2` (stereo not given), which “activation” value is on record?
Answer: 9.45%

Question: With `Cc1ccc(-c2nc3ccc(Br)cn3c2Cc2ccccc2)cc1` as the compound, how does the “activation” value read?
Answer: 11.1%

Question: For `COc1ccc(C(CC(=O)c2ccc(C)cc2)C(C#N)C#N)cc1OC` (stereo not given), which “activation” value is on record?
Answer: 11.3%

Question: How did the “activation” value turn out when `CCOc1ccccc1NC(=O)C1CCN(c2nc(-c3ccc(OC)cc3)no2)CC1` was run?
Answer: 1.98%

Question: `CCOc1ccccc1Oc1ncnc2c1oc1ccccc12` was tested. Which “activation” value did it give?
Answer: 26.6%

Question: `C=CCOC(=O)C1=C(C)NC(C)=C(C(=O)OCC=C)C1c1ccco1` was tested. Which “activation” value did it give?
Answer: 9.99%

Question: `O=C(CSc1ccc(-c2ccco2)nn1)c1cccc([N+](=O)[O-])c1` was tested. Which “activation” value did it give?
Answer: 8.99%

Question: Which “activation” value does the source give for `Cc1cc(SCC(=O)N/N=C/c2ccc(O)c(O)c2)nc2ccccc12` here?
Answer: 10.3%

Question: For `CC(C)Nc1nc(NC(C)C)nc(OCCOC(=O)c2ccccc2)n1`, which “activation” value is on record?
Answer: 15.2%

Question: For `c1cc(-c2cc3nc(NC4CCCCC4)ccn3n2)ccc1OCCN1CCOCC1`, which “activation” value is on record?
Answer: 17.8%

Question: With `C=CS(=O)(=O)N(Cc1ccccc1Br)[C@H](CO)CC(C)C` as the compound, how does the “activation” value read?
Answer: 3.33%

Question: For `Oc1c(C2=NCCNC(C(F)(F)F)=C2)ccc2ccccc12`, which “activation” value is on record?
Answer: 2.47%

Question: With `O=C(/C=C/c1ccc(-c2ccccc2[N+](=O)[O-])o1)c1ccco1` as the compound, how does the “activation” value read?
Answer: 11.1%

Question: Which “activation” value does the source give for `O=C1N(Cc2ccccc2)c2ccccc2C1(O)c1c[nH]c2ccccc12` (stereo not given) here?
Answer: 11.7%

Question: How did the “activation” value turn out when `Cn1cccc1C(=O)NC(=O)COC(=O)c1ccc(S(C)(=O)=O)c([N+](=O)[O-])c1` was run?
Answer: -5.89%

Question: With `CCC1=NN2C(=N)/C(=C/c3ccc(OS(=O)(=O)c4ccccc4)cc3)C(=O)N=C2S1` as the compound, how does the “activation” value read?
Answer: 10.3%

Question: For `CCCN1CCN(c2ncnc3sc(C(=O)Nc4ccc(OC(F)(F)F)cc4)c(C)c23)CC1`, which “activation” value is on record?
Answer: -32.2%

Question: For `Cc1cccc(Cn2c(COc3ccccc3)nc3ccccc32)c1`, which “activation” value is on record?
Answer: 21.6%

These compounds were tested against Rap guanine nucleotide exchange factor 4 (Homo sapiens) (UniProt Q8WZA2) (assay: Confirmatory qHTS for agonist of cAMP-regulated guanine nucleotide exchange factor 4 (EPAC2) (AID 1645884;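 further: nucleotide exchange releases bodipy-GDP from Rap1 and this lowers its fluorescence; on the % scale 0 is the no-effect control and ±100 the full control effect; nearly all actives have a fitted effect of over 65% in size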)). Conditions: EPAC2 GEF activity, Rap1B-BODIPY-GDP fluorescence; series mostly up to 154 µM; activation: at the top concentration.
Sequence of Rap guanine nucleotide exchange factor 4 (Homo sapiens) (Q8WZA2 whole entry, looked up): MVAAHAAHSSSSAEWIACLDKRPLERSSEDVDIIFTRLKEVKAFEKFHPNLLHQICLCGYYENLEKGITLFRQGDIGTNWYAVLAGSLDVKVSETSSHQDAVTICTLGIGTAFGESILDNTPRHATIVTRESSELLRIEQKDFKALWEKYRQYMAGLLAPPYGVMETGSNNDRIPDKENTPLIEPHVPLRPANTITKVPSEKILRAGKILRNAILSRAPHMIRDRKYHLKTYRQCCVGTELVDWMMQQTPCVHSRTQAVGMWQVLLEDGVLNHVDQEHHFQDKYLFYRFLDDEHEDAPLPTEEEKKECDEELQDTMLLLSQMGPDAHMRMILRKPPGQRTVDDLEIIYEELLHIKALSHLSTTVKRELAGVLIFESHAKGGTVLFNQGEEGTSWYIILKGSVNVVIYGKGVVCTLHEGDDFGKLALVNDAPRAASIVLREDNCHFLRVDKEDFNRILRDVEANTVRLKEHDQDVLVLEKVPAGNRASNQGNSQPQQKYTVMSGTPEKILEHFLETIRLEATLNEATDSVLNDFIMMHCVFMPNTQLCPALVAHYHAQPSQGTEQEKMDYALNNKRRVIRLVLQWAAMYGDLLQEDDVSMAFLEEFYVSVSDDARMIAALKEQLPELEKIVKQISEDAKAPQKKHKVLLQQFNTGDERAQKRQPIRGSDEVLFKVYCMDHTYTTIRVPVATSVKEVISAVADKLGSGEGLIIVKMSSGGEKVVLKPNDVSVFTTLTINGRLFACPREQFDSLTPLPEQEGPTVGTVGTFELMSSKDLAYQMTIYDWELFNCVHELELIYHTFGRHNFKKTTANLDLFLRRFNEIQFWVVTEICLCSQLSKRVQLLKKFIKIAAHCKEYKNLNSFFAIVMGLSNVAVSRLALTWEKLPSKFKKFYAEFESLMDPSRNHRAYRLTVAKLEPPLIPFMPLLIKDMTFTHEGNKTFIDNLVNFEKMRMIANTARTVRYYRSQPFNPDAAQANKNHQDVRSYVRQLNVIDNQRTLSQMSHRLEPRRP

Question: Which “activation” value does the source give for `Cc1cccc(-n2ccnc2SCC(=O)Nc2ccc(F)cc2F)c1C` here?
Answer: 5.56% [at 83.8 µM, percent relative to cAMP agonist control]

Question: How did the activation turn out when `CN(CC(=O)Nc1cccc(F)c1)C(=O)c1cccc(S(=O)(=O)N2CC3(C)CC2CC(C)(C)C3)c1` (stereo not given) was run?
Answer: 8% [at 17.1 µM, percent relative to cAMP agonist control]

Question: `Cc1cc(C)nc(NS(=O)(=O)c2ccc(NC(=O)CN3C(=O)S/C(=C\c4ccccc4)C3=O)cc2)n1` was tested. Which “activation” value did it give?
Answer: -22.8%

Question: With `O=C(N/N=C/c1c(O)ccc2ccccc12)c1[nH]ncc1Br` as the compound, how does the “activation” value read?
Answer: 26.6%

Question: Which activation does the source give for `COc1ccc(NC(=O)Cn2ncc(Cl)c(Cl)c2=O)cc1S(=O)(=O)N1CCOCC1` here?
Answer: -6.12% [at 17.1 µM, percent relative to cAMP agonist control]

Question: For `O=C(NC1(O)C(=O)c2ccccc2C1=O)c1ccc(C(F)(F)F)cc1`, which “activation” value is on record?
Answer: -7.21%

Question: For `O=C(NC1CCCCC1)C(c1ccc(-c2ccccc2)cc1)n1c(=O)c(-c2ccco2)nc2ccccc21` (stereo not given), which “activation” value is on record?
Answer: 13%

Question: With `Cc1cccc(S(=O)(=O)Nc2ccc(S(=O)(=O)Nc3nccs3)cc2)c1` as the compound, how does the “activation” value read?
Answer: -6.54%

Question: For `O=C(N/N=C/c1ccc(Sc2ccccn2)o1)c1cc2ccccc2cc1O`, which “activation” value is on record?
Answer: -5.03%

Question: How did the activation turn out when `O=C1/C(=C/c2cccs2)COc2ccccc21` was run?
Answer: 1.85% [at 17.1 µM, percent relative to cAMP agonist control]

Question: `COc1ccccc1NC(=O)c1ccccc1NS(=O)(=O)c1cccs1` was tested. Which “activation” value did it give?
Answer: -3.25%

Question: How did the activation turn out when `CCOC(=O)C1=CCN(S(=O)(=O)c2ccccc2Cl)C1c1ccc(Cl)c(Cl)c1` (stereo not given) was run?
Answer: 4.1% [at 17.1 µM, percent relative to cAMP agonist control]

Question: How did the “activation” value turn out when `O=C(CC(c1ccccc1)c1cc(Cl)ccc1O)N1CCCC1` (stereo not given) was run?
Answer: 5.06%

Question: For `CC1OC(CC(=O)O)CC2=C1C(=O)c1c(O)cccc1C2=O` (stereo not given), which “activation” value is on record?
Answer: 19.4%

Question: For `Nc1c2c(=O)[nH]c(O)cc2nn1-c1ccccc1`, which “activation” value is on record?
Answer: 15.5%

Question: `Cc1ccc(C(=O)c2cn(Cc3cccc(C)c3)c3nc(C)ccc3c2=O)cc1` was tested. Which “activation” value did it give?
Answer: 0% [at 83.8 µM, percent relative to cAMP agonist control]

Question: `O=S(=O)(Nc1ccc(Cl)cc1NS(=O)(=O)c1ccccc1)c1ccccc1` was tested. Which activation did it give?
Answer: 1.88% [at 17.1 µM, percent relative to cAMP agonist control]

Question: With `O=C(Nc1sc2c(c1C(=O)O)CCCC2)c1ccc(Cl)cc1` as the compound, how does the activation read?
Answer: 1.39% [at 17.1 µM, percent relative to cAMP agonist control]

Question: `Cc1ccc(-c2cc(C(=O)Nc3ccc(S(=O)(=O)Nc4onc(C)c4C)cc3)c3ccccc3n2)cc1` was tested. Which activation did it give?
Answer: 6.25% [at 17.1 µM, percent relative to cAMP agonist control]

Question: Which “activation” value does the source give for `COc1ccc(NC(=O)CN(C)C(=O)c2cc(-c3ccco3)nc3ccccc23)cc1` here?
Answer: -1.46%

Question: With `CCOC(=O)c1ccc2ncc(C(=O)OCC)c(Nc3ccc(C)c(Br)c3)c2c1` as the compound, how does the “activation” value read?
Answer: -0.487% [at 83.8 µM, percent relative to cAMP agonist control]

Question: `CCCN(CC(=O)Nc1ccccc1OC)C(=O)c1cccc(S(=O)(=O)Nc2ccc(OC)cc2)c1` was tested. Which “activation” value did it give?
Answer: 8.04%

Question: For `Cc1ccccc1C(=O)Nc1sc2c(c1C(=O)N1CCCCC1)CCC(C)C2` (stereo not given), which “activation” value is on record?
Answer: -13.1% [at 83.8 µM, percent relative to cAMP agonist control]

Question: Which “activation” value does the source give for `Cc1ccc(-c2nc3ccc(Br)cn3c2Cc2ccccc2)cc1` here?
Answer: 0%

Question: `COc1ccc(C(CC(=O)c2ccc(C)cc2)C(C#N)C#N)cc1OC` (stereo not given) was tested. Which “activation” value did it give?
Answer: 4.71%

Question: How did the activation turn out when `CCOc1ccccc1NC(=O)C1CCN(c2nc(-c3ccc(OC)cc3)no2)CC1` was run?
Answer: 2.09% [at 17.1 µM, percent relative to cAMP agonist control]

Question: With `CCOc1ccccc1Oc1ncnc2c1oc1ccccc12` as the compound, how does the “activation” value read?
Answer: -36.6% [at 83.8 µM, percent relative to cAMP agonist control]

Question: With `C=CCOC(=O)C1=C(C)NC(C)=C(C(=O)OCC=C)C1c1ccco1` as the compound, how does the activation read?
Answer: 7.19% [at 17.1 µM, percent relative to cAMP agonist control]

Question: For `O=C(CSc1ccc(-c2ccco2)nn1)c1cccc([N+](=O)[O-])c1`, which “activation” value is on record?
Answer: 0.15%

Question: For `Cc1cc(SCC(=O)N/N=C/c2ccc(O)c(O)c2)nc2ccccc12`, which activation is on record?
Answer: 5.52% [at 17.1 µM, percent relative to cAMP agonist control]

Question: How did the “activation” value turn out when `CC(C)Nc1nc(NC(C)C)nc(OCCOC(=O)c2ccccc2)n1` was run?
Answer: 6.48%

Question: With `c1cc(-c2cc3nc(NC4CCCCC4)ccn3n2)ccc1OCCN1CCOCC1` as the compound, how does the “activation” value read?
Answer: 0%

Question: `C=CS(=O)(=O)N(Cc1ccccc1Br)[C@H](CO)CC(C)C` was tested. Which activation did it give?
Answer: 1.88% [at 17.1 µM, percent relative to cAMP agonist control]

Question: How did the “activation” value turn out when `Oc1c(C2=NCCNC(C(F)(F)F)=C2)ccc2ccccc12` was run?
Answer: -21.8% [at 83.8 µM, percent relative to cAMP agonist control]

Question: For `O=C(/C=C/c1ccc(-c2ccccc2[N+](=O)[O-])o1)c1ccco1`, which activation is on record?
Answer: 7.95% [at 17.1 µM, percent relative to cAMP agonist control]

Question: Which “activation” value does the source give for `O=C1N(Cc2ccccc2)c2ccccc2C1(O)c1c[nH]c2ccccc12` (stereo not given) here?
Answer: -13.3% [at 83.8 µM, percent relative to cAMP agonist control]

Question: For `Cn1cccc1C(=O)NC(=O)COC(=O)c1ccc(S(C)(=O)=O)c([N+](=O)[O-])c1`, which activation is on record?
Answer: -3.13% [at 17.1 µM, percent relative to cAMP agonist control]

Question: Which “activation” value does the source give for `CCC1=NN2C(=N)/C(=C/c3ccc(OS(=O)(=O)c4ccccc4)cc3)C(=O)N=C2S1` here?
Answer: 13.2%

Question: `CCCN1CCN(c2ncnc3sc(C(=O)Nc4ccc(OC(F)(F)F)cc4)c(C)c23)CC1` was tested. Which “activation” value did it give?
Answer: -34.4% [at 83.8 µM, percent relative to cAMP agonist control]

Question: Which “activation” value does the source give for `Cc1cccc(Cn2c(COc3ccccc3)nc3ccccc32)c1` here?
Answer: -4.63% [at 83.8 µM, percent relative to cAMP agonist control]
